Laboratory results reported in PubChem BioAssay (EPA / NIEHS).
Inconclusive results are not listed. Activity calls are given as the source filed them. Rule for the calls, unless noted: active = hit-call score of the fitted dose curve at least 0.9, where 1 is the maximum; inactive = score below 0.9.

Experiments:
[1] = biological target: Oxysterols receptor LXR-beta (Homo sapiens) (UniProt P55055); assay: ATG_LXRb_TRANS: Attagene TRANS-FACTORIAL HepG2 Assay for human Liver X Receptor beta (LXRb) (AID 2282981; active = hit-call score of the fitted dose curve at least 0.9, where 1 is the maximum); conditions: HepG2 Attagene TRANS GAL4-LXRb reporter, mRNA
Sequence of Oxysterols receptor LXR-beta (Homo sapiens) (P55055 whole entry, looked up, the tested form may be a part): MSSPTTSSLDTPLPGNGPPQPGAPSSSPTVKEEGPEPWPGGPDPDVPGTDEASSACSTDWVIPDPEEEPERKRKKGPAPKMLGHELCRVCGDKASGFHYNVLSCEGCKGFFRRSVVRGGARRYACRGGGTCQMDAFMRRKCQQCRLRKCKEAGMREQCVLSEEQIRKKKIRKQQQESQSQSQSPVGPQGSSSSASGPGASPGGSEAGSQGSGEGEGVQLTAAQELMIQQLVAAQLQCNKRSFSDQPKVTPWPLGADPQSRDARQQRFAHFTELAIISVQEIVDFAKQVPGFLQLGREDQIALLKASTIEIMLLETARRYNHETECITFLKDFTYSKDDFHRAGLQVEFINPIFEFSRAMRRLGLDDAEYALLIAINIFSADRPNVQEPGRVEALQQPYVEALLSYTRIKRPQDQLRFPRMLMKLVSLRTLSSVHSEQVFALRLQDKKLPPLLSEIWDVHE
Procedure, shortened: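 Readout: fluorescent reporter mRNA fragments resolved by capillary electrophoresis after RT-PCR. System: transiently transfected human HepG2, exogenous LXRb-Gal4 chimera driving GAL4-UAS reporter, 24 h dosing. Activity fitted upward against DMSO baseline.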

[2] = ATG_M_06_TRANS: Attagene TRANS-FACTORIAL HepG2 Assay for M06 Transcription Factor (Internal Marker) (AID 2282983; active = hit-call score of the fitted dose curve at least 0.9, where 1 is the maximum;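 note: reporter transcript level by RT-PCR then capillary electrophoresis fluorescence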); conditions: HepG2 Attagene TRANS M06 internal marker reporter
Procedure, shortened: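 Human liver HepG2 cells bearing transiently transfected chimeric NR-GAL4 reporter units were treated with chemicals for 24 h. Total RNA was reverse-transcribed, reporter sequences amplified and labelled, then quantified by capillary electrophoresis. Activity was fitted upward relative to DMSO.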

[3] = ATG_M_32_TRANS: Attagene TRANS-FACTORIAL HepG2 Assay for M32 Transcription Factor (Internal Marker) (AID 2282984; active = hit-call score of the fitted dose curve at least 0.9, where 1 is the maximum;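 note: transcript level of a background control reporter unit measured by RT-PCR and capillary electrophoresis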); conditions: HepG2 Attagene TRANS M32 internal marker reporter
Procedure, shortened: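 Read-out: fluorescent reporter cDNA fragments resolved by capillary electrophoresis after RT-PCR of total RNA. Transfected HepG2 cells were exposed to chemical for 24 h. Activity scored in the positive direction relative to DMSO.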

[4] = biological target: Nuclear receptor subfamily 4 group A member 2 (Homo sapiens) (UniProt P43354); assay: ATG_NURR1_TRANS: Attagene TRANS-FACTORIAL HepG2 Assay for human Nuclear Receptor Related Protein 1 (NURR1) (AID 2282985; active = hit-call score of the fitted dose curve at least 0.9, where 1 is the maximum); conditions: HepG2 Attagene TRANS reporter, mRNA readout
Sequence of Nuclear receptor subfamily 4 group A member 2 (Homo sapiens) (P43354 whole entry, looked up, the tested form may be a part): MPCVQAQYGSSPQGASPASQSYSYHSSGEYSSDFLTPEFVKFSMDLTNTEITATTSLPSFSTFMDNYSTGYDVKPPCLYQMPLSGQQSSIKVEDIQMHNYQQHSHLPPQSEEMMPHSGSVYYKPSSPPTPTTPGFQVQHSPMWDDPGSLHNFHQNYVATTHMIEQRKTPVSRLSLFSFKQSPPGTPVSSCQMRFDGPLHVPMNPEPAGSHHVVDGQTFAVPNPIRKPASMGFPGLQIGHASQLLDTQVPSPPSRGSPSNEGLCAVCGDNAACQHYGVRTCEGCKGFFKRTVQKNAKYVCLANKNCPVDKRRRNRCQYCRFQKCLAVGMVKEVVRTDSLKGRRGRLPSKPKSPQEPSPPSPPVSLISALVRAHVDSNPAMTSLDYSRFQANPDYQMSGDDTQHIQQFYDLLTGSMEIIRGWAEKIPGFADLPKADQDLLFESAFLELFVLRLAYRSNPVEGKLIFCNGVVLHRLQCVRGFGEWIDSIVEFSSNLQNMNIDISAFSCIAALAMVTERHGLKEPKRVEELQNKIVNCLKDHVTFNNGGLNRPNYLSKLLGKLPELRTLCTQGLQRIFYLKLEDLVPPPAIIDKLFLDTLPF
Procedure, shortened: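 Read-out: reporter mRNA induction by RT-PCR plus capillary electrophoresis with fluorescence detection, after 24 h dosing of transfected HepG2 cells. Exogenous NR-Gal4 chimera activity drives GAL4-UAS reporter; activity fitted upward versus DMSO.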

[5] = biological target: Transcriptional activator Myb (Homo sapiens) (UniProt P10242); assay: ATG_Myb_CIS: Attagene CIS-FACTORIAL HepG2 Assay for human Myeloblastosis (Myb) Proto-Oncogene Transcription Factor (AID 2282986); conditions: HepG2 Attagene CIS-FACTORIAL Myb reporter transcription; actives raise or lower the signal
Sequence of Transcriptional activator Myb (Homo sapiens) (P10242 whole entry, looked up): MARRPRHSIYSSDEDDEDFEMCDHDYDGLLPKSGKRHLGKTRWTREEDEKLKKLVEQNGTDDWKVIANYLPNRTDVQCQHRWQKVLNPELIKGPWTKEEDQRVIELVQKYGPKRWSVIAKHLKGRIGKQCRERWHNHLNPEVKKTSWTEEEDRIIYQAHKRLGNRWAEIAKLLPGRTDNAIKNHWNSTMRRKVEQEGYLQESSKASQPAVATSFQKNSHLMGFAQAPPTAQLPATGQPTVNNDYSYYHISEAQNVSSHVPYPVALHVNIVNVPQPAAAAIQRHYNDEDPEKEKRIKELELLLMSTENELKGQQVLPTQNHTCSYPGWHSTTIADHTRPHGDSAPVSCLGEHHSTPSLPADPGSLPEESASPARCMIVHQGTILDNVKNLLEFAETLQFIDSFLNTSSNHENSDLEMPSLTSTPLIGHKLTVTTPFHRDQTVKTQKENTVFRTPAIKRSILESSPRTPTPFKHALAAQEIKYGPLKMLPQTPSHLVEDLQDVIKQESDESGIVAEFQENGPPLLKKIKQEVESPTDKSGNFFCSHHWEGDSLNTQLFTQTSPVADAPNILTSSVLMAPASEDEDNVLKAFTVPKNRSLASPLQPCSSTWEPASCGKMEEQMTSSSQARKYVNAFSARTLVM
Procedure, shortened: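 Fluorescence signals from capillary electrophoresis of RT-PCR-amplified reporter cDNA give the read-out. Cells: HepG2 transfected with multiple cis-regulated reporter units. Exposure lasts 24 hours; DMSO defines baseline for gain or loss of signal.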

[6] = biological target: Nuclear respiratory factor 1 (Homo sapiens) (UniProt Q16656); assay: ATG_NRF1_CIS: Attagene CIS-FACTORIAL HepG2 Assay for human Nuclear Respiratory Factor 1 (NRF1) Orphan Gene (AID 2282987); conditions: HepG2 NRF1 cis-element reporter, Attagene multiplex; actives raise or lower the signal
Sequence of Nuclear respiratory factor 1 (Homo sapiens) (Q16656 whole entry, looked up): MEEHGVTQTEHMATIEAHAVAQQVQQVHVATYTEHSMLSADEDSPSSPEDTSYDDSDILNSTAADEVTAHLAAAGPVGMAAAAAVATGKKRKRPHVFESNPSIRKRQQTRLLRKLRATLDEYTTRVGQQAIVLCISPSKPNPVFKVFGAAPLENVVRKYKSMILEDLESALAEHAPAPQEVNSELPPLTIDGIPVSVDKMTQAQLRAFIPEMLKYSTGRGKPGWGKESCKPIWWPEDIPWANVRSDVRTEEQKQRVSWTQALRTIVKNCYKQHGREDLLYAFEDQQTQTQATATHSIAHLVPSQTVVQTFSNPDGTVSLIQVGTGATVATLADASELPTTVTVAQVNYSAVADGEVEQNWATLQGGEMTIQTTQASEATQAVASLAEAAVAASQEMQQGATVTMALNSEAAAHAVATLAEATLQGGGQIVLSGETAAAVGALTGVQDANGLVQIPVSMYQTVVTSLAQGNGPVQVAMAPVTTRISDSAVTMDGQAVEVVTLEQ
Procedure, shortened: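 Transcriptional reporter readout, one component of a 52-endpoint multiplexed HepG2 panel. Exposure 24 h; mRNA detected via RT-PCR and fluorescent capillary electrophoresis; fitting in both directions against DMSO.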

[7] = ATG_NFI_CIS: Attagene CIS-FACTORIAL HepG2 Assay for human Nuclear Factor I (NFI) (AID 2282989); conditions: HepG2 cis-regulatory reporter, NFI response element transcription; actives raise or lower the signal
Procedure, shortened: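 Transfected HepG2 liver cells, exposed 24 h, supplied total RNA for oligo(dT) reverse transcription and reporter-specific PCR. Labelled, HpaI-cut fragments were sized by capillary electrophoresis; DMSO set the baseline for bidirectional fitting.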

[8] = biological target: Myc proto-oncogene protein (Homo sapiens) (UniProt P01106); assay: ATG_Myc_CIS: Attagene CIS-FACTORIAL HepG2 Assay for human Myelocytomatosis (Myc) Proto-Oncogene Transcription Factor (AID 2282990); conditions: HepG2, Attagene cis-reporter transcription factor activity; actives raise or lower the signal
Sequence of Myc proto-oncogene protein (Homo sapiens) (P01106 whole entry, looked up): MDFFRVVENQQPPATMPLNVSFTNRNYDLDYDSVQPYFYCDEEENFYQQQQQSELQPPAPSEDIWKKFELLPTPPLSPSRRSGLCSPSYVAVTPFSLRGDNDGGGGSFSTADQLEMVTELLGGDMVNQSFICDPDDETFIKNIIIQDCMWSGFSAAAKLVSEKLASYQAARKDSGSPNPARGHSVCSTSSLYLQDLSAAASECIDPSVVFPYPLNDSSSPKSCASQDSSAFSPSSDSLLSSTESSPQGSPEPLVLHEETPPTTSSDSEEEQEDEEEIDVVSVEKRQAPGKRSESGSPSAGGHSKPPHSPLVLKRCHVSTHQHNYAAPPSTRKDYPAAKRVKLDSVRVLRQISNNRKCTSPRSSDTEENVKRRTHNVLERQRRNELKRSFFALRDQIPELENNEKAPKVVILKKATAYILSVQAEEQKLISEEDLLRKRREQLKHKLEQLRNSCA
Procedure, shortened: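 Transiently transfected HepG2 cells bearing cis-promoter reporter units for endogenous transcription factors; 24 h exposure. Reporter mRNA measured by RT-PCR, 6-FAM primer extension, HpaI cut and capillary electrophoresis; bidirectional fit relative to DMSO.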

[9] = ATG_NF_kB_CIS: Attagene CIS-FACTORIAL HepG2 Assay for human Nuclear Factor Kappa B (NF-kB) (AID 2282991); conditions: HepG2 Attagene cis-factorial NF-kB reporter mRNA; actives raise or lower the signal
Procedure, shortened: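 HepG2, transient multi-reporter transfection, cis promoter elements (endogenous TFs). 24 h exposure. Total RNA → RT → PCR → 6-FAM label → HpaI → CE. Gain/loss vs DMSO.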

[10] = ATG_NRF2_ARE_CIS: Attagene CIS-FACTORIAL HepG2 Assay for human Nuclear Factor Erythroid 2 Related Factor 2 (NFR2) response to Antioxidant Response Elements (ARE) (AID 2282992); conditions: HepG2 Attagene ARE/NRF2 reporter, transcription factor activity; actives raise or lower the signal;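 for AC50: reporter mRNA level measured by RT-PCR and capillary electrophoresis fluorescence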
Procedure, shortened: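 Using transiently transfected HepG2 cells exposed for 24 h, reporter mRNA levels were determined by RT-PCR with fluorescent primer extension and capillary electrophoresis, analysed for gain or loss of signal against DMSO.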

[11] = ATG_Oct_MLP_CIS: Attagene CIS-FACTORIAL HepG2 Assay for human Octamer-Binding Transcription Factor (Oct) (AID 2282993); conditions: HepG2 Attagene cis-factorial Oct reporter, mRNA; actives raise or lower the signal
Procedure, shortened: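 Using HepG2 cells bearing transfected cis-reporter constructs, mRNA induction was read after 24 h by fluorescent RT-PCR and capillary electrophoresis, with DMSO defining baseline for gain- or loss-of-signal fits.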

[12] = biological target: Cellular tumor antigen p53 (Homo sapiens) (UniProt P04637); assay: ATG_p53_CIS: Attagene CIS-FACTORIAL HepG2 Assay for human p53 Transcription Factor (AID 2282994); conditions: HepG2 p53 cis-element reporter, Attagene mRNA; actives raise or lower the signal
Sequence of Cellular tumor antigen p53 (Homo sapiens) (P04637 whole entry, looked up, the tested form may be a part): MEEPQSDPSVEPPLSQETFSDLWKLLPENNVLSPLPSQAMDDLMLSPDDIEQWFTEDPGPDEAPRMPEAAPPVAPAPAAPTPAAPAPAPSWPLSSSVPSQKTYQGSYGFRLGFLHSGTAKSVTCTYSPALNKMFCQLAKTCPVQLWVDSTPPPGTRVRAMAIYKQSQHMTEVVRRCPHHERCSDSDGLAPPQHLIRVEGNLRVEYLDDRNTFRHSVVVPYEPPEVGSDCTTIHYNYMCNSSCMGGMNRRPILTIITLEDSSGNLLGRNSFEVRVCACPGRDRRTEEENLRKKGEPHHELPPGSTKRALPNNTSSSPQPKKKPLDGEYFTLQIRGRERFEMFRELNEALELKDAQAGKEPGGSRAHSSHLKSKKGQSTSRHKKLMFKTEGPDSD
Procedure, shortened: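 In HepG2 cells, reporter transcription units under cis-regulatory promoters were transiently introduced. Following 24 h treatment, RNA was processed to labelled, digested cDNA fragments read by capillary electrophoresis; fitting was bidirectional versus DMSO.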

[13] = biological target: Hepatocyte nuclear factor 4-alpha (Homo sapiens) (UniProt P41235); assay: ATG_HNF4a_TRANS: Attagene TRANS-FACTORIAL HepG2 Assay for human Hepatocyte Nuclear Factor 4 alpha (HNF4a) (AID 2282982; active = hit-call score of the fitted dose curve at least 0.9, where 1 is the maximum); conditions: HepG2 HNF4a transactivation reporter, mRNA readout
Sequence of Hepatocyte nuclear factor 4-alpha (Homo sapiens) (P41235 whole entry, looked up): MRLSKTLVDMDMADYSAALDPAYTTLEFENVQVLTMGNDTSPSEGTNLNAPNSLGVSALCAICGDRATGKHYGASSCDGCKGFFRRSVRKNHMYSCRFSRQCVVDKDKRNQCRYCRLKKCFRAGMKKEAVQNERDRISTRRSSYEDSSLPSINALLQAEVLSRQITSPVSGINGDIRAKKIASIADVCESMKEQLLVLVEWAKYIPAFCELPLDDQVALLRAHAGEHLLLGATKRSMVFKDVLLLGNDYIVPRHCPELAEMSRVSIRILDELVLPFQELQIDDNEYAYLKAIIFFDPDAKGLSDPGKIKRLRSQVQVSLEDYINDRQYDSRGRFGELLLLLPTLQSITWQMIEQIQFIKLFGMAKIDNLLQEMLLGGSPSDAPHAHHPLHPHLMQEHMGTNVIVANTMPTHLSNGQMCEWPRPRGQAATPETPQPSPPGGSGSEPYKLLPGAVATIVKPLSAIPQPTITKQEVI
Procedure, shortened: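 Transient MRTU transfection of HepG2, 24 h dosing. Readout: reporter mRNA via RT-PCR + capillary electrophoresis, fluorescence; activity fit upward relative to DMSO control.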

[14] = BSK_3C_TissueFactor: BioMAP Diversity Plus: 3C Assay for Tissue Factor Biomarker Activity (AID 2282997); conditions: BioMAP 3C HUVEC, tissue factor biomarker readout; actives raise or lower the signal
Procedure, shortened: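 Cells used were primary human umbilical vein endothelial cells. They were dosed with chemical, and after 24 h Tissue Factor was quantified by ELISA. Curves were fitted bidirectionally with DMSO as baseline.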

[15] = BSK_3C_uPAR: BioMAP Diversity Plus: 3C Assay for Urokinase-type plasminogen activator receptor (uPAR) Biomarker Activity (AID 2282998); conditions: BioMAP 3C HUVEC, uPAR biomarker ELISA; actives raise or lower the signal
Procedure, shortened: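 In this endothelial cell-based assay, human umbilical vein primary cells were treated with chemicals and harvested at 24 h. uPAR was quantified using ELISA, with gains or losses fitted relative to DMSO controls.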

[16] = BSK_3C_VCAM1: BioMAP Diversity Plus: 3C Assay for Vascular cell adhesion molecule 1 (VCAM1) Biomarker Activity (AID 2282999); conditions: BioMAP 3C HUVEC, VCAM1 ELISA, cytokine-stimulated; actives raise or lower the signal
Procedure, shortened: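 HUVEC primary cells, 24 h compound exposure; VCAM-1 by ELISA; gain/loss of signal fitted bidirectionally vs DMSO baseline.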

[17] = biological target: Oxysterols receptor LXR-alpha (Homo sapiens) (UniProt Q13133); assay: ATG_LXRa_TRANS: Attagene TRANS-FACTORIAL HepG2 Assay for human Liver X Receptor alpha (LXRa) (AID 2282980; active = hit-call score of the fitted dose curve at least 0.9, where 1 is the maximum); conditions: HepG2 Attagene TRANS reporter, LXRa transactivation
Sequence of Oxysterols receptor LXR-alpha (Homo sapiens) (Q13133 whole entry, looked up): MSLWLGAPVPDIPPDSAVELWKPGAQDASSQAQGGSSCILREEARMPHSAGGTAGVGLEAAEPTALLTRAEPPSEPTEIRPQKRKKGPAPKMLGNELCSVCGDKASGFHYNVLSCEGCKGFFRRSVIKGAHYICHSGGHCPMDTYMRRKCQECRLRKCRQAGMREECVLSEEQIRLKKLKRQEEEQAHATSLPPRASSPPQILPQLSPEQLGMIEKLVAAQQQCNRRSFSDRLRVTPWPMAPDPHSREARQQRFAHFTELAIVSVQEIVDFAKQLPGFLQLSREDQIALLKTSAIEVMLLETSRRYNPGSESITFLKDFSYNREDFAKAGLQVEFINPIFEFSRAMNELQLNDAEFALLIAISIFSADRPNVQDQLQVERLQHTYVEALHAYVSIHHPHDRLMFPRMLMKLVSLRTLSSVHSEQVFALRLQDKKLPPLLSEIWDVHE
Procedure, shortened: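 Transient HepG2 transfectants, 24 h dosing, RT-PCR/CE mRNA reporter quantitation; gain-of-signal vs DMSO.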

Row | SMILES | outcome [1] | outcome [2] | outcome [3] | outcome [4] | outcome [5] | outcome [6] | outcome [7] | outcome [8] | outcome [9] | outcome [10] | outcome [11] | outcome [12] | outcome [13] | AC50 [10] | outcome [14] | outcome [15] | outcome [16] | outcome [17] | AC50 [11] | AC50 [14]
1 | CCCCCCCCCCCCOCCOS(=O)(=O)O | inactive | inactive | inactive | inactive | inactive | inactive | inactive | inactive | inactive | inactive | inactive | inactive |  |  |  |  |  |  |  | 
2 | CC1=CC[C@@H](C(C)(C)O)CC1 | inactive |  |  |  | inactive | inactive | inactive | inactive | inactive |  |  |  | inactive | 40.6 µM (active) |  |  |  |  |  | 
3 | c1ccc2scnc2c1 | inactive |  |  |  | inactive | inactive | inactive | inactive | inactive |  | inactive | inactive |  | 42.1 µM (active) |  |  |  |  |  | 
4 | OCCN1CCOCC1 | inactive |  | inactive | inactive | inactive | inactive | inactive | inactive | inactive | inactive | inactive |  | inactive |  | inactive | inactive | inactive |  |  | 
5 | CC1=CCC(C(C)C)=CC1 | inactive |  |  | inactive | inactive | inactive | inactive | inactive |  | inactive | inactive |  |  |  |  |  |  |  |  | 
6 | CC1(C)CC(=O)CC(C)(C)N1 | inactive | inactive |  | inactive | inactive | inactive | inactive | inactive | inactive | inactive | inactive | inactive |  |  |  |  |  |  |  | 
7 | CC(CO)c1ccccc1 (stereo not given) | inactive |  | inactive |  | inactive |  | inactive | inactive | inactive | inactive | inactive | inactive |  |  |  |  |  |  |  | 
8 | CC(C)COC(=O)c1ccccc1 | inactive | inactive |  |  | inactive | inactive | inactive | inactive | inactive | inactive | inactive | inactive | inactive |  |  |  |  |  |  | 
9 | CC1=CCC(=C(C)C)CC1 | inactive |  |  | inactive | inactive | inactive | inactive | inactive |  |  | inactive | inactive | inactive | 32 µM (active) |  |  |  |  |  | 
10 | CCCC1CCOC(C)S1 (stereo not given) |  |  | inactive |  | inactive | inactive | inactive | inactive | inactive | inactive |  |  |  |  |  |  |  | inactive |  | 
11 | C=C(C)C(=O)OCCC[Si](OC)(OC)OC | inactive |  | inactive |  | inactive | inactive | inactive | inactive | inactive | inactive | inactive | inactive | inactive |  |  |  |  |  |  | 
12 | CC(=O)CCc1ccc(O)cc1 | inactive | inactive | inactive |  | inactive | inactive | inactive | inactive | inactive | inactive |  | inactive |  |  |  |  |  |  |  | 
13 | C[N+](C)(C)CCO | inactive |  |  |  | inactive | inactive | inactive | inactive |  |  | inactive |  | inactive | 101 µM (active) |  |  |  |  |  | 
14 | CN(C)C(=O)Nc1ccccc1 | inactive |  |  | inactive | inactive | inactive | inactive | inactive | inactive | inactive | inactive |  | inactive |  |  |  |  |  |  | 
15 | CCC(C)C1CCCCC1=O (stereo not given) |  |  | inactive | inactive | inactive | inactive | inactive | inactive | inactive | inactive |  | inactive |  |  |  |  |  | inactive |  | 
16 | O=c1cc(-c2ccc(O)cc2)oc2cc(O)cc(O)c12 | inactive | inactive |  | inactive | inactive |  | inactive | inactive |  | inactive |  | inactive | inactive |  |  |  |  |  | 26.5 µM (active) | 
17 | CC(=O)OC(C)(C)C1CC=C(C)CC1 (stereo not given) |  |  | inactive | inactive | inactive |  | inactive | inactive |  | inactive | inactive | inactive |  |  |  |  | inactive | inactive |  | 29.8 µM (active)
18 | NCCN1CCNCC1 | inactive | inactive | inactive | inactive | inactive |  | inactive | inactive | inactive | inactive | inactive |  |  |  |  |  |  |  |  | 
